Measurements: PubChem BioAssay (NCATS)
Results filed as inconclusive are left out. Unmarked numbers belong to inactive results. Calls follow the shape of the dose curve; as a rule, active = well fitted activation curve with a large enough effect; inconclusive = small, poorly fitted or top-dose-only effect; inactive = no such curve, though single readings can be large or run the other way.

Test: qHTS for Activators of Parkin Expression: LOPAC Validation Assay (FLuc Reporter) (AID 720573)
Conditions: Cell line, PRKN promoter firefly luciferase reporter, vehicle wells = 0, positive control = 100%; series mostly up to 46.1 µM; activation: at the top concentration
Excerpt: Parkin is an E3 ubiquitin ligase localized in the cytosol of cells expressed in many tissues, including brain, skeletal muscle, heart and liver tissues. One hour after stress induction by mitochondrial uncouplers (which mimic mitochondria damage by decreasing the mitochondrial inner membrane electrochemical gradient that is used to produce ATP), Parkin translocates from the cytosol to mitochondria in many cultured cell types, including neurons and HeLa cells. Administration of other mitochondrial poisons, such as Paraquat and azide in cells lacking mitochondrial DNA (mtDNA), induces Parkin translocation to mitochondria. […] It was proposed that Parkin (together with Pink1) mediates a mitochondrial quality control pathway to maintain organelle population fidelity by removing damaged mitochondria. Understanding the normal physiologic role of Parkin (and Pink1) may uncover novel treatment strategies for sporadic Parkinson's disease patients with mutation in these genes.
A cell based qHTS in 1536 well format was developed assess modulation of Parkin expression using a neuronal cell line that stably expresses a stably expresses a luminescent coincidence reporter (FLuc and NLuc reporters) behind the Parkin promoter. The LOPAC library is used to validate the assay for quantitative high-throughput screening. The data herein reports the signal from the FLuc reporter. An increase in this signal = activation of Parkin expression. For this assay , a positive control normalized signal increase corresponding to a high quality qHTS curve class in both luminescent channels is the desired outcome for this assay.
NIH Chemical Genomics Center [NCGC]
NIH Molecular Libraries Probe Centers Network [MLPCN]
Assay Submitter (PI): Richard Youle, National Institute of Neurological Disorders and Strokes (NINDS), NIH
[1] Narendra, D., et al., Parkin is recruited selectively to impaired mitochondria and promotes their autophagy. J Cell Biol, 2008. 183(5): p. 795-803.
[2] Suen, D.F., et al., Parkin overexpression selects against a deleterious mtDNA mutation in heteroplasmic cybrid cells. Proc Natl Acad Sci U S A, 2010. […] 11835-40.
[3] Cheng K, Inglese J. A coincedence reporter-gene system for high-throughput screening. Nat Methods. 2012: 9(10);937
Five microliters (1,500 cells/well) of the Parkin coincidence reporter cells were seeded to 1536 well assay plates (Greiner Catalog # 789173-F) and incubated at 37 C, 5% CO2 for 24 hours. Compounds (23 nL) were pinned using the Kalypsys robotic system equipped with 1536 pin head adaptor in 7-point dose response. The assay plates were incubated for additional 24 hr at 37 C, 5% CO2 followed by a volume reduction in each well to 2 uL using an automated plate washer/aspirator. Following the volume reduction,2 uL of FLuc detection reagent and plates were incubated for 10 minutes at room temperature. The FLuc luminescence signal was obtained using the PerkinElmer ViewLux plate imager and then 2 uL of NanoLuc detection reagent was added to the plates. After another 10 minute incubation, NanoLuc signal was obtained using the PerkinElmer ViewLux plate imager as before. Data from each channel was normalized to DMSO (neutral control) and the positive control compounds (100%).

Row | SMILES | activation
1 | O=C1NCN(c2ccccc2)C12CCN(CCCC(c1ccc(F)cc1)c1ccc(F)cc1)CC2 | -14.1%
2 | Cc1nnc(SCC2=C(C(=O)O)N3C(=O)[C@@H](NC(=O)Cn4cnnn4)[C@H]3SC2)s1 | -4.28%
3 | CNCCC(Oc1ccccc1OC)c1ccccc1 (stereo not given) | 0.909%
4 | CC(=O)OC(C)C[N+](C)(C)C (stereo not given) | -1.39%
5 | C[C@]12CC[C@@H]3c4ccc(O)cc4C[C@@H](CCCCCCCCCS(=O)CCCC(F)(F)C(F)(F)F)[C@H]3[C@@H]1CC[C@@H]2O (stereo not given in full) | -16%
6 | C[N+](C)(C)CCOC(N)=O | 4.17%
7 | CCO/C([O-])=N/c1c[n+](N2CCOCC2)no1 | 6.07%
8 | C=CCc1ccccc1OCC(O)CNC(C)C (stereo not given) | -16.4%
9 | OCCN1CCN(CCCN2c3ccccc3C=Cc3ccccc32)CC1 | -7.54%
10 | CCCN(CCC)C(=O)C(CCC(=O)O)NC(=O)c1ccccc1 (stereo not given) | -6.64%
11 | CC(=O)[C@]1(O)Cc2c(O)c3c(c(O)c2[C@@H](O[C@H]2C[C@H](N)[C@H](O)[C@H](C)O2)C1)C(=O)c1ccccc1C3=O | -47.5%
12 | CCN1CCc2nc(N)oc2CC1 | 0.854%
13 | CN(C)CCCN1c2ccccc2Sc2ccccc21 | -7.51%
14 | Cc1ccc(Cl)c(Nc2ccccc2C(=O)O)c1Cl | -15.8%
15 | NC(N)=NC(=O)Cc1c(Cl)cccc1Cl | -1.91%
16 | CCCCCN(CCCCC)C(=O)C(CCC(=O)O)NC(=O)c1ccc(Cl)c(Cl)c1 (stereo not given) | -6.59%
17 | Cc1ccc(/C(=C\CN2CCCC2)c2ccccn2)cc1 | -3.49%
18 | O=C(CCCN1CCC(O)(c2cccc(C(F)(F)F)c2)CC1)c1ccc(F)cc1 | -9.67%
19 | COc1ccc([C@@H]2Sc3ccccc3N(CCN(C)C)C(=O)[C@@H]2OC(C)=O)cc1 | -8.27%
20 | COCCOC(=O)C1=C(C)NC(C)=C(C(=O)OC(C)C)C1c1cccc([N+](=O)[O-])c1 (stereo not given) | -10.3%

Row | SMILES | activation
21 | NC/C=C/C(=O)O | 1.71%
22 | Brc1c(NC2=NCCN2)ccc2nccnc12 | -1.08%
23 | CC(C(=O)O)c1ccc(CC2CCCC2=O)cc1 (stereo not given) | -6.91%
24 | CN(C(=O)CCCOc1ccc2[nH]c(=O)ccc2c1)C1CCCCC1 | 8.13%
25 | CN(C)C/C=C(/c1ccc(Br)cc1)c1cccnc1 | -3.99%
26 | COC(=O)C1=C(C)NC(C)=C(C(=O)OC(C)(C)CN(C)CCC(c2ccccc2)c2ccccc2)C1c1cccc([N+](=O)[O-])c1 (stereo not given) | -17.9%
27 | CCOC(=O)c1cnc2c(cnn2CC)c1NN=C(C)C | 9.4%
28 | CCn1cc(C(=O)O)c(=O)c2cc3c(cc21)OCO3 | -10.8%
29 | COc1ccc2c(c1OC)C(=O)O[C@@H]2[C@H]1c2c(cc3c(c2OC)OCO3)CCN1C | -3.99%
30 | CN(C)C(=O)Oc1cccc([N+](C)(C)C)c1 | 7.77%
31 | COc1cc(Cc2cnc(N)nc2N)cc(OC)c1OC | 1.86%
32 | CC(C)COCC(CN(Cc1ccccc1)c1ccccc1)N1CCCC1 (stereo not given) | -9.23%
33 | CCN(CC)CCNC(=O)c1cc(S(C)(=O)=O)ccc1OC | -5.62%
34 | NC(Cc1ccc(Cl)cc1)C(=O)O (stereo not given) | -2.47%
35 | O=C(CCNNC(=O)c1ccncc1)NCc1ccccc1 | 27%
36 | N[C@@H](COP(=O)(O)O)C(=O)O | -0.629%
37 | CC(=O)Nc1nnc(S(N)(=O)=O)s1 | -4.78%
38 | CCN(CC)CCNC(=O)c1ccc(NC(C)=O)cc1 | -2.13%
39 | Cc1nc2c([nH]1)c(=O)n(C)c(=O)n2Cc1ccco1 | 7.34%
40 | CC(N=C(NC#N)Nc1ccncc1)C(C)(C)C (stereo not given) | -8.52%
